DT40 TDP1 CPT – qHTS for Inhibitors of human tyrosyl-DNA phosphodiesterase 1 (TDP1): qHTS in cells in presence of CPT. 420,000 compounds, 12% hits. chicken DT40 Tdp1-/-;hTDP1 cells + 20 nM CPT, ATP luminescence, 48 h. Potency, µM (titrated, usually from 46.2 µM), most hits filed as inhibitors. AID 686979, 2013; note: nearly all actives have a fitted effect of over 55% in size
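Cell growth measured by CellTiter-Glo luminescence after a minimum 48 h, 37 C compound exposure with 20 nM CPT in Tdp1-knockout DT40 cells stably expressing hTDP1, seeded 400/well; qHTS titration format.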
uPA generation – qHTS for Inhibitors of Cell Surface uPA Generation. cell surface uPA generation assay, qHTS. Potency, µM (titrated, usually from 38.3 µM), most hits filed as inhibitors. 330,000 compounds, 0.31% hits. AID 540303, 2011; active = well fitted inhibition curve with a large enough effect; inconclusive = small, poorly fitted or top-dose-only effect; inactive = no such curve, though single readings can be large or run the other way; tested in mouse RAW 264.7 cells; note: nearly all actives have a fitted effect of over 55% in size
TDP1 cell noCPT – qHTS for Inhibitors of human tyrosyl-DNA phosphodiesterase 1 (TDP1): qHTS in cells in absence of CPT | DT40 Tdp1-/- hTDP1 cells, no CPT, ATP luminescence, 48 h | Potency, µM (titrated, usually from 46.2 µM), hits mostly inhibitors | 420,000 compounds, 15% hits; note: nearly all actives have a fitted effect of over 55% in size
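Cells were dispensed at 400 per well, compounds added by pin tool, plates incubated ≥48 hr at 37 °C, then CellTiter-Glo added for 30 min at room temperature before luminescence reading. Line: DT40 Tdp1-/- complemented with hTDP1; camptothecin omitted.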
miR-21 act – qHTS Assay for Modulators of miRNAs and/orActivators of miR-21 | 340,000 tested, under 10 active | HeLa miR-21 FLuc reporter, luciferase, 48 h | Potency, µM (series often up to 38.3 µM), actives largely listed as activators;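 note: miR-21 action dims this reporter so a rising signal means less miR-21 action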
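HeLa cells stably expressing CMV-driven firefly luciferase with a downstream miR-21 binding sequence, endogenously expressing miR-21, were treated with titrations (up to about 40uM final) for 48 hours at 37 degree Celsius. Luciferase luminescence was read after lysis.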
TDP1 inh – qHTS Assay for Inhibitors of Tyrosyl-DNA Phosphodiesterase (TDP1); 350,000 compounds, 0.28% hits; Potency, µM (titrated, usually from 130 µM), actives largely listed as inhibitors; recombinant TDP1, AlphaScreen DNA substrate cleavage; AID 485290, 2010; note: nearly all actives have a fitted effect of over 40% in size
Target sequence (Q9NUW8 whole entry, looked up): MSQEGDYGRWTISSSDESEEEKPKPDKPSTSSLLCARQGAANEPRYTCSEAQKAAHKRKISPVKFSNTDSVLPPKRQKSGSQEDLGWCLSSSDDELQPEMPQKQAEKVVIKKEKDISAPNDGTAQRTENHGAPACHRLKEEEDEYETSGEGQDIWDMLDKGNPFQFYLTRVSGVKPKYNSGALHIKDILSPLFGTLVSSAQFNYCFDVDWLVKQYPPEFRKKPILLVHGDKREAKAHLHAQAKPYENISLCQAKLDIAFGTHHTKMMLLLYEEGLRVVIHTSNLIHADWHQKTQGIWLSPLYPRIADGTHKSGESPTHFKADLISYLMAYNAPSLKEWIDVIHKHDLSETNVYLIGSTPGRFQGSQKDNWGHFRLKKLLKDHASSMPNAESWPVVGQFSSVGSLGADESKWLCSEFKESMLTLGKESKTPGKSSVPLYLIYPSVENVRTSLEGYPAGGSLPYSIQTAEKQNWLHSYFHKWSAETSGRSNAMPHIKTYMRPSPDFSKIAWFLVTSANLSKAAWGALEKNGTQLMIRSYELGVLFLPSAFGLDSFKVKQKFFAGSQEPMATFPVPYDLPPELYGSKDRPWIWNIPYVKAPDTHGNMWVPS
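E. coli-derived human Tdp1, 1 nM final. Cpd preinc 15 min RT; substrate 15 nM final, 5 min RT; AS bead mix 10 ug/ml final, 10 min RT. Signal loss = tyrosine-FITC cleavage. No-enzyme wells = max signal.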
Of the large screens only hits and unclear results are named; the others gave an inactive call. An excerpt weighted towards active compounds, which were near 16% of everything screened. Unless noted, calls come from the whole dose curve; as a rule, active = well fitted curve in the direction sought with a large enough effect; inconclusive = small, poorly fitted or top-dose-only effect, or another doubt; inactive = no such curve, though single readings can be large; an effect the other way counts as inactive or inconclusive.

O=C1c2ccccc2C(=O)N1CCC(c1ccc(F)cc1)c1ccco1 (centres undefined)	DT40 TDP1 CPT inconclusive, TDP1 cell noCPT inconclusive
O=C(CN1CCN(S(=O)(=O)c2ccc(Br)cc2)CC1)Nc1ccc(F)cc1F	TDP1 cell noCPT inconclusive
Cc1nc2ccccc2n1CC(O)COCC1CC=CCC1 (centres undefined)	DT40 TDP1 CPT 15µM, TDP1 cell noCPT 10µM
CCOc1ccccc1CNC(=O)CCCn1nc(C)c2sc3ccccc3c2c1=O	TDP1 cell noCPT inconclusive (no result: uPA generation)
COc1c(C)cc(C(=O)C2CCCN(C(=O)c3cc(C)on3)C2)cc1C (centres undefined)	DT40 TDP1 CPT inconclusive, TDP1 cell noCPT inconclusive
C(=C\c1ccccc1)/CSc1nnc(-c2ccccn2)n1Cc1ccco1	DT40 TDP1 CPT 2.6µM, TDP1 cell noCPT 2.9µM
C=Cn1cc(CNC[C@H]2O[C@@H](n3cc(C)c(=O)[nH]c3=O)C[C@@H]2O)c(C)n1	none (no result: uPA generation, miR-21 act, TDP1 inh)
CCN(CC)C(=O)c1ncn(Cc2ccccc2)c1C(=O)N(CC)CC	none (no result: miR-21 act)
COc1ccc(-n2cnnc2SC(C)C(=O)Nc2cccc([N+](=O)[O-])c2)cc1 (centres undefined)	none
CCOc1ccc(N(CC(=O)NCC2CCCO2)S(=O)(=O)c2ccc(SC)cc2)cc1 (centres undefined)	DT40 TDP1 CPT 12.6µM (no result: uPA generation)
CCC1(C)Cc2ccccc2-c2nc(NCCO)[nH]c(=O)c21 (centres undefined)	DT40 TDP1 CPT inconclusive, TDP1 cell noCPT inconclusive
CCC1(C)Cc2ccccc2-c2nc3n(c(=O)c21)CCS3 (centres undefined)	DT40 TDP1 CPT inconclusive, TDP1 cell noCPT 8.2µM
O=C(NCC(=O)N1CCN(c2ccccc2O)CC1)c1ccco1	none
CCc1ccc(S(=O)(=O)NCc2cn3ccccc3n2)s1	DT40 TDP1 CPT inconclusive, TDP1 cell noCPT inconclusive
Cn1ncc(Cl)c1C(=O)N/N=C/c1cc2c(cc1[N+](=O)[O-])OCO2	none
CC1=CC(=C2C(=O)c3ccccc3C2=O)C=C(C)O1	DT40 TDP1 CPT 10µM, TDP1 cell noCPT inconclusive
O=C(NCC1(c2ccccc2)CCCC1)C1(c2ccccc2)CCCC1	DT40 TDP1 CPT inconclusive, TDP1 cell noCPT inconclusive
Cc1ccnc(NC(=O)CCC2CCCCC2)c1	none
Cc1cc(N/N=C2/CCCc3ccccc32)nc2ccccc12	DT40 TDP1 CPT inconclusive, TDP1 cell noCPT 10µM
CCOc1ccc2c(c1)ncn2Cc1ccccc1	none
O=C1C2C3C=CC(C3)C2C(=O)N1/N=C/c1cc(Br)cc([N+](=O)[O-])c1O (centres undefined)	DT40 TDP1 CPT inconclusive, TDP1 cell noCPT 23µM
O=C(N=Nc1c(O)[nH]c2ccccc12)c1ccccc1NS(=O)(=O)c1cccs1	DT40 TDP1 CPT 16µM
CCOC(=O)c1c(NCC2CCCO2)c2ccccc2[nH]c1=O (centres undefined)	none
O=c1c(S(=O)(=O)c2ccccc2)cn(Cc2cccc(F)c2)c2cc(N3CCOCC3)c(F)cc12	DT40 TDP1 CPT inconclusive, TDP1 cell noCPT 23µM (no result: uPA generation)
CCOc1ccc(OCC(=O)Nc2ccc(S(=O)(=O)Nc3cc(C)nc(C)n3)cc2)cc1	none
CCOc1ccc(C(NC(C)=O)c2cc(Cl)c3cccnc3c2O)cc1 (centres undefined)	DT40 TDP1 CPT 3.2µM, TDP1 cell noCPT 4µM (no result: uPA generation, miR-21 act, TDP1 inh)
CCC(=O)N(Cc1cc2c(C)ccc(C)c2[nH]c1=O)C1CCCCC1	DT40 TDP1 CPT inconclusive, TDP1 cell noCPT 16µM
OCC1(Cc2ccccc2Cl)CCN(C/C=C/c2ccccc2)CC1	DT40 TDP1 CPT inconclusive, TDP1 cell noCPT 18µM
CC(OC(=O)/C=C/c1ccccc1)C(=O)Nc1cccc(C#N)c1 (centres undefined)	DT40 TDP1 CPT 16.4µM, TDP1 cell noCPT 16.4µM (no result: miR-21 act)
O=C(CN1C(=O)c2ccccc2S1(=O)=O)NCCSCc1c(F)cccc1Cl	none
CN1C(=O)C(O)(C2OC(C)(C)CCC2=O)c2ccccc21 (centres undefined)	DT40 TDP1 CPT 8.2µM, TDP1 cell noCPT 6.51µM
CC(C)(C)C(=O)Nc1cccc(C(=O)OCc2cc(=O)n3nc(C4CC4)sc3n2)c1	DT40 TDP1 CPT inconclusive, TDP1 cell noCPT 18µM (no result: uPA generation)
O=C(c1ccc(N2C(=O)C3C4CC(C(Br)C4Br)C3C2=O)cc1)N1CCCCC1 (centres undefined)	TDP1 inh 32µM
Cc1c(C(=O)NCC2COCCO2)cnn1-c1nccc(-c2cccs2)n1 (centres undefined)	none (no result: uPA generation, miR-21 act, TDP1 inh)
O=C(/C=C/c1ccccc1)NCCc1ccccc1	DT40 TDP1 CPT 9.2µM, uPA generation inconclusive, TDP1 cell noCPT 12µM (no result: TDP1 inh)
COc1cc(NC(=O)c2cc(C)nc3c2c(C)nn3-c2ccccc2Cl)cc(OC)c1	DT40 TDP1 CPT inconclusive, TDP1 cell noCPT 23.1µM (no result: uPA generation)
O=c1[nH]c(C2CCN(S(=O)(=O)c3ccc(S(=O)(=O)NC4CC4)cc3)CC2)nc2c1nnn2Cc1ccccc1	none (no result: TDP1 inh)
CSc1nc(N2CCN(Cc3ccc4c(c3)OCO4)CC2)c2ccccc2n1	DT40 TDP1 CPT inconclusive, TDP1 cell noCPT inconclusive (no result: TDP1 inh)
Cc1cc(NC(=O)COC(=O)c2ccc(S(=O)(=O)N3CCCC3)cc2)no1	none
NC(=O)[C@H](Cc1cc2ccccc2s1)NC(=O)[C@@H]1CC2(CC(c3cccc(NC(=O)[C@@H]4CCC(=O)N4)c3)=NO2)CN1C(=O)/C=C/c1c(F)cccc1Cl (some centres undefined)	none
COc1cc2[nH]c(C(=O)Nc3ccc4c(c3)OCCO4)cc2c(OC)c1OC	DT40 TDP1 CPT 16.4µM, TDP1 cell noCPT inconclusive
Cc1cccc(OCCCN2CCOCC2)c1	none (no result: TDP1 inh)
